Only some compounds are listed: those with a hit (about 21% of all), similar ones and a draw of the others.
Pf growth 48h – P. falciparum growth inhibition at 48 hours (one generation). AID 504832. P. falciparum luciferase growth in erythrocytes, 48 h. 310,000 tested, 5.9% active. Potency, µM (doses to about 28.7 µM), hits mostly inhibitors
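Parasite viability was followed by luminescence of a genomically integrated firefly luciferase. Cultures held 0.1% parasitemia at 2% hematocrit (final), incubated under 5% CO2 at 37 C.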
Pf growth 96h – inhibits malaria parasite growth, 96 h | P. falciparum luciferase reporter growth, 96 h | AID 504834 | Potency, µM (doses to about 28.7 µM), hits mostly inhibitors | 320,000 tested, 6.9% active
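Cell-based qHTS: luciferase-tagged P. falciparum in erythrocytes (2% hematocrit, 0.05% parasitemia final) incubated with compounds for 96 hours, 37 C, 5% CO2; luciferase detection reagent then added and luminescence measured.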
NS1 function inh – influenza NS1 inhibition; Potency, µM (series often up to 46.1 µM); 270,000 tested, 0.4% active; AID 2326; calls by dose curve; further: actives are rising curves; nearly all actives have a fitted effect of over 50% in size
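Compounds were scored for reversing the slow growth caused by influenza A NS1 in S. cerevisiae, measured by optical density at 600 nm. Assay medium contained 2% galactose at pH 6.0; NS1-free yeast of the same strain were the positive control.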
Shiga toxin inh – blocks Shiga toxin action in Vero cells | inhibition, % at 38.7 µM | 290,000 tested, 9.2% active | Vero cells, Shiga toxin protein synthesis inhibition reporter | AID 2315; in the data active means inhibition mostly above about 28%, no sharp cut-off; inactive means mostly below about 43%
Cycloheximide cs – counter-screen for Shiga toxin inhibitors: cycloheximide protein synthesis inhibition; max response, %; cell reporter, cycloheximide protein synthesis inhibition counterscreen; 300,000 tested, 12% active; in the data active means max response mostly above about 13%, no sharp cut-off; inactive means mostly below about 14%; further: read at 38.3 µM for the half of the compounds with a filed dose
Sm TGR inh – inhibitors of Schistosoma mansoni thioredoxin glutathione reductase; 360,000 tested, 3% active; Q962Y6; purified TGR, DTNB reduction, TNB absorbance 405 nm; Potency, µM (series often up to 114 µM), actives largely listed as inhibitors; further: nearly all actives have a fitted effect of over 60% in size
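TGR 20 nM + NADPH 100 uM (dispensed conc.), cpd preinc 15 min RT; start with NADPH (500 uM addition) then DTNB (15 mM addition). Kinetic TNB absorbance, 405 nm filter. Four-parameter Hill fit across titration.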
A number is an active result. Unless noted, the call rests on the fitted dose curve; in most records, active means well fitted curve in the direction sought with a large enough effect; inconclusive means small, poorly fitted or top-dose-only effect, or another doubt; inactive means no such curve, though single readings can be large; an effect the other way counts as inactive or inconclusive.

Screening c1ccc(CSc2nnc(Cc3ccccc3)o2)cc1 returned Pf growth 48h inactive, Pf growth 96h inactive, NS1 function inh inactive, Shiga toxin inh 54, Cycloheximide cs 40 and Sm TGR inh inactive.
Cc1ccccc1/C=C/c1cc[n+](C)cc1 was read as Pf growth 48h 5.22µM, Pf growth 96h inconclusive, Shiga toxin inh inactive, Cycloheximide cs inactive and Sm TGR inh inactive.
For O=C(N/N=C/c1cccc([N+](=O)[O-])c1)c1cccs1 the results were Pf growth 48h inactive, Pf growth 96h inactive, NS1 function inh inactive, Shiga toxin inh inactive, Cycloheximide cs 26 and Sm TGR inh inactive.
For O=C(Nc1ccc(SC(F)F)cc1)c1cc(-c2ccc3c(c2)OCCO3)on1 the results were Sm TGR inh inactive.
`Cc1cc(=O)oc2cc(OCC3CC(c4ccccc4)=NO3)ccc12` (stereo not given) gave Pf growth 96h inactive, NS1 function inh inactive, Shiga toxin inh 53.3, Cycloheximide cs 21.3 and Sm TGR inh inactive.
COc1ccc(OC)c(C(=O)c2ccc(C(=O)c3cc(OC)ccc3OC)cc2)c1 was read as Pf growth 48h inactive, NS1 function inh inactive, Shiga toxin inh inactive, Cycloheximide cs inactive and Sm TGR inh inactive.
For O=C(O)CCN1C(=O)C2C3c4ccccc4C(c4ccccc43)C2C1=O (stereo not given) the results were Pf growth 48h inactive, Pf growth 96h inactive, NS1 function inh inactive, Shiga toxin inh inactive, Cycloheximide cs inactive and Sm TGR inh inactive.
Screening CCNC(=S)Nc1cccc(S(=O)(=O)NC2=NCCC2)c1 returned Pf growth 48h inactive, Pf growth 96h inconclusive, Shiga toxin inh inactive, Cycloheximide cs inactive and Sm TGR inh inactive.
For COc1ccc(N2C(=O)/C(=C/c3cccs3)NC2=S)cc1 the results were Pf growth 48h inactive, Pf growth 96h inactive, NS1 function inh inactive, Shiga toxin inh 22, Cycloheximide cs inactive and Sm TGR inh inactive.
For COc1cc(NC(=O)COC(=O)CO/N=C(\C)c2ccc3c(c2)OCO3)cc(OC)c1OC the results were Pf growth 48h inactive, Pf growth 96h inactive and Sm TGR inh inactive.
Oc1ccc(-c2nccc(-c3ccc(Cl)cc3)n2)cc1 was read as Pf growth 48h inactive, Pf growth 96h inactive, Shiga toxin inh 123, Cycloheximide cs 53 and Sm TGR inh inactive.
`COc1ccc(CN(C(=O)CSc2nnc(-c3c[nH]c4ccccc34)o2)c2ccc(F)cc2)cc1OC` gave Pf growth 48h 4.1µM, Pf growth 96h inconclusive, NS1 function inh inactive, Shiga toxin inh 51, Cycloheximide cs 41 and Sm TGR inh inactive.
Screening COc1cccc(NC(=O)CCc2c(C)nc3c4cccnc4nn3c2C)c1 returned Sm TGR inh inactive.
`O=C1CC(C(F)(F)C(F)(F)C(F)(F)F)=Nc2ccccc2N1` gave Pf growth 48h inactive, Pf growth 96h inactive, NS1 function inh inactive, Shiga toxin inh inactive, Cycloheximide cs inactive and Sm TGR inh inactive.
For CC(=O)c1cc(-c2ccc(F)cc2)n(CCC(=O)NC2CCCCC2)c1C the results were Sm TGR inh inactive.
Screening CCC(=O)NC(=S)NNC(=O)c1ccc([N+](=O)[O-])cc1 returned Pf growth 48h inconclusive, Pf growth 96h 13µM, NS1 function inh inactive, Shiga toxin inh inactive, Cycloheximide cs inactive and Sm TGR inh inactive.
O=S(=O)(c1ccc(F)cc1)N1CCN(C(=S)NC2CC2)CC1 was read as Pf growth 48h 2.62µM, Pf growth 96h inconclusive and Sm TGR inh inactive.
Screening O=C(NCCN1CCOCC1)c1ccc(Cl)c(S(=O)(=O)N2CCCCCC2)c1 returned Pf growth 48h inconclusive, Pf growth 96h inconclusive, NS1 function inh inactive, Shiga toxin inh inactive, Cycloheximide cs inactive and Sm TGR inh inactive.
For Cc1ccc2nc(N3C(=O)C(O)=C(C(=O)c4cc5ccccc5o4)C3c3cccs3)sc2c1 (stereo not given) the results were Pf growth 48h inactive, Pf growth 96h inactive, NS1 function inh inactive, Shiga toxin inh 98, Cycloheximide cs 62 and Sm TGR inh inconclusive.
`CC1=C(C(=O)Nc2cccc(Cl)c2)C2(CCCCCC2)OC1=O` gave Sm TGR inh inactive.
